Experimental findings from PubChem BioAssay (EPA / NIEHS) are described below.

Activity calls are given as the source filed them. How the source made its calls: active means hit-call score of the fitted dose curve at least 0.9, where 1 is the maximum; inactive means score below 0.9.

The nature of this test: CCTE_Simmons_MITO_basal_resp_rate: CCTE's HepG2 Seahorse XF Respirometric Screening Assay at Basal Respiratory State, Simmons Lab (AID 2284001). The following applies: actives raise or lower the signal. How it is done: CCTE_Simmons_MITO is cell-based, respirometric assay using HepG2 cells and a Seahorse XF Analyzer to measure oxygen consumption rates over four temporal phases spanning a total of 72 minutes: pre-injection (pre-treatment), basal (following test compound injection), maximal (following FCCP uncoupler injection), and inhibited (following rotenone/antimycin A injection)CCTE_Simmons_MITO_basal_resp_rate is one of 4 assay components calculated from the CCTE_Simmons_MITO assay. It is designed to make measurements of basal respiration using a form of respirometric reporter, as detected with […] signals by Seahorse XF96 technology. Data from the assay component CCTE_Simmons_MITO_basal_resp_rate was analyzed at the endpoint, CCTE_Simmons_MITO_basal_resp_rate_OCR, with bidirectional fitting relative to DMSO as the negative control and baseline of activity. Using a type of respirometric reporter, measures of basal respiration for gain or loss-of-signal activity can be used to understand cellular oxygen consumption as it relates to cellular respiration. To generalize the intended target to other relatable targets, this assay endpoint is annotated to the mitochondria intended target family, where the subfamily is respiration.
Test chemicals were administered as a titrated series of 7 concentrations from 125 nM up to 100 uM [final] prior to kinetic endpoint detection at 6 minute intervals [3 min mix followed by 3 minutes measure] for 72 minutes. Three biological replicates of technical singles were run for every chemical concentration tested. Dimethylsulfoxide [DMSO] was used as the vehicle control. The electron transport chain inhibitor fenpyroximate was used as the positive control for decreased basal respiration and was administered as a titrated series of 6 concentrations from 250 nM up to 2.75 uM [final] with technical triplicates for the top concentration only. The uncoupler 2,4-dintirophenol was used as the positive control for increased basal respiration and was administered as a titrated series of 6 concentrations from 938 nM up to 40 uM [final] with technical triplicates for the top concentration only. A Seahorse XF Analzyer is required to measure the response.
Consider `O=C(NO)C1(NS(=O)(=O)c2ccc(Oc3ccc(F)cc3)cc2)CCOCC1`, for which the AC50 was 39.2 µM (active). Take `NC(=O)NN=Cc1ccc([N+](=O)[O-])o1`: the AC50 was 50 µM (active). On to `CCc1ccc(O)c(C(C)(C)C)c1`, for which the molecule was classed as inactive. As to `Cc1nccn1-c1ccc(Sc2cccc(C3(C(N)=O)CCOCC3)c2)cc1`, the AC50 was 9.2 µM (active). Take `CCOc1ccc2[nH]cc(C(=O)NCc3ccccc3)c(=O)c2n1`: the molecule was called inactive. Still for that read-out and setting: the value for `O=C1CN(N=Cc2ccc([N+](=O)[O-])o2)C(=O)N1` was “inactive”. Same read-out and setting: to `O=C(O)c1cccc(C[C@@H]2COc3ccc(OCc4nc5cc(F)ccc5s4)cc3[C@@H]2O)c1` belongs “inactive”. As to `CC(C)c1nnc2ccc(-c3ocnc3-c3cc(F)ccc3F)cn12`, the AC50 was 25.6 µM (active). On the same count and under the same terms, the value for `C=CCc1cc(S(=O)(=O)c2ccc(O)c(CC=C)c2)ccc1O` was 12.3 µM (active); that for `CCCCCCCC1CCC(=O)O1` (stereo unspecified) was 46.4 µM (active).

As for `CCN(CC)C(=S)SSC(=S)N(CC)CC`, the result was inactive.
